Source: PubChem BioAssay (NCI)
About 83,000 compounds went through this panel and 20% of them were active in at least one assay; those are over-represented in the sample as a whole.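 Growth was measured after 48 h exposure to one concentration of compound in 96-well plates. Values under 10 count as active.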 Values without a mark were called inactive. Calls of active or inactive are those of the source.

Tested on: HL-60(TB) leukemia
Assay: NCI-60 one-dose screen, 48 h (100 = growth as untreated, 0 = no growth, -100 = all killed)
Conditions: 10 µM unless noted

Question: With `CCc1ccc(NC(=O)N[C@@H](Cc2cccc(C)c2)C(=O)N[C@@H]2C(=O)N3CCC[C@H]3C(=O)N3CCCC[C@H]3C(=O)N[C@@H](CO)C(=O)N3C[C@H](C)C[C@H]3C(=O)O[C@H]2C)c(F)c1` as the compound, how does the growth read?
Answer: 15.8%

Question: `Nc1ccc(-c2nnc(SCc3ccc(O)c4ncccc34)n2-c2ccccc2)cc1` was tested. Which growth did it give?
Answer: 11.5%

Question: With `Clc1ccc2oc3c(NCCCN4CCOCC4)c4ccccc4nc3c2c1` as the compound, how does the growth read?
Answer: 20.8%

Question: For `CCCC(=O)NC(c1cccnc1)c1cc(Cl)c2cccnc2c1O` (stereo not given), which growth is on record?
Answer: 34.1%

Question: `Clc1ccc2c(NCCCn3ccnc3)c3oc4ccc(Cl)cc4c3nc2c1` was tested. Which growth did it give?
Answer: 78.6%

Question: Which growth does the source give for `CS(=O)c1nccc(-c2c(-c3ccc(F)c(OCc4ccccc4)c3)nc3sccn23)n1` (stereo not given) here?
Answer: -6.35% (active)

Question: Which growth does the source give for `N#C/C(=C\c1ccc(-c2ccc(Cl)cc2Cl)o1)c1ccc(F)cc1` here?
Answer: 95.9%

Question: For `CCC(=O)Nc1ccc(-c2nc(-c3cccc(O)c3)c(-c3ccnc(Br)c3)[nH]2)cc1`, which growth is on record?
Answer: 35.6%

Question: Which growth does the source give for `CCOC(=O)Nc1cccc(-n2cnc3cc(-c4ccc(O)cc4)ccc32)c1` here?
Answer: 2.92% (active)

Question: With `CC(=O)Nc1cccc(-n2cnc3cc(-c4ccc(O)cc4)ccc32)c1` as the compound, how does the growth read?
Answer: 6.68% (active)

Question: With `CC[C@@H](CO)Nc1ccc2ncc(C#Cc3cncc(C(=O)Nc4ccc(CN5CCN(C)CC5)c(C(F)(F)F)c4)c3)n2n1` as the compound, how does the growth read?
Answer: -27.3% (active)

Question: With `C1=CC(c2nn3c(-c4ccccc4)nnc3s2)=Cc2ccccc2O1` as the compound, how does the growth read?
Answer: 37%

Question: `COc1ccc(-c2nc3cc(Cl)c(Cl)cc3n2CC(=O)N=Nc2c(O)[nH]c3ccc(Cl)cc23)cc1` was tested. Which growth did it give?
Answer: 59.7%

Question: With `Cc1cn(-c2cc(NC(=O)c3cncc(C#Cc4cnc5ccc(O[C@H]6CCOC6)nn45)c3)cc(C(F)(F)F)c2)cn1` as the compound, how does the growth read?
Answer: 37.6%

Question: `COc1ccc2c(ccn2C(=O)N2c3ccccc3Sc3ccccc32)c1` was tested. Which growth did it give?
Answer: 13.7%

Question: With `O=C(COc1ccc(C2SCC(=O)N2c2ccccc2)cc1)c1ccccc1` (stereo not given) as the compound, how does the growth read?
Answer: 96.2%

Question: With `NS(=O)(=O)c1ccc(-n2cc(CN3CCNCC3)nn2)cc1` as the compound, how does the growth read?
Answer: 107%

Question: With `COc1cc(/C=C/C(=O)c2ccc(F)cc2)ccc1Oc1nc(NCCO)nc(N2CCOCC2)n1` as the compound, how does the growth read?
Answer: 39.8%

Question: Which growth does the source give for `Cc1ccc2c(n1)C(=O)C(Cl)=C(Nc1ccc(C(=O)OC(C)(C)C)cc1)C2=O` here?
Answer: 4.87% [9.25 µM] (active)

Question: `CCOC(=O)c1c(Nc2ccccc2)nn2c(-c3ccc(OC)cc3)ccnc12` was tested. Which growth did it give?
Answer: 77.3%

Question: `Cc1sc2nc(NCc3ccccc3Cl)[nH]c(=O)c2c1C` was tested. Which growth did it give?
Answer: 75.1%

Question: How did the growth turn out when `O=C(Nc1cccc(-c2nc(-c3ccc(NC(=O)c4cccnc4)cc3Cl)no2)c1)Nc1ccc(NC(=O)C2CC2)c(C(F)(F)F)c1` was run?
Answer: -41.5% (active)

Question: How did the growth turn out when `Cc1nc(-c2cc3ccccc3oc2=O)ccc1C(=O)/C=C/c1ccccn1` was run?
Answer: 32.9%

Question: Which growth does the source give for `CC(C)C[C@@H]1N[C@@]2(C(=O)Nc3ccccc32)[C@@H](c2ccc(F)cc2)[C@@H]1C(=O)c1ccc(O)cc1` here?
Answer: 105%

Question: `O=S(=O)(NC1c2ccccc2C[C@H]1O)c1ccc(Cl)cc1Cl` (stereo not given in full) was tested. Which growth did it give?
Answer: 98.1%

Question: With `C=CCSC1=NC2C(N(CC)C(=O)N2CC)N1/N=C/C=C/c1ccccc1OC` (stereo not given) as the compound, how does the growth read?
Answer: 45.6%

Question: With `C#C[C@]1(O)CC[C@H]2[C@@H]3CC=C4c5sc(Nc6cccc(F)c6)nc5CC[C@]4(C)[C@H]3CC[C@@]21C` as the compound, how does the growth read?
Answer: -13.1% (active)

Question: With `Cc1cnc2nc(NN)[nH]n12` as the compound, how does the growth read?
Answer: 100%

Question: For `CNC(=O)c1cc(-c2ccc(NC(=O)Nc3ccc(N4CCOCC4)c(C(F)(F)F)c3)cc2)nc2cccnc12`, which growth is on record?
Answer: 25.2%

Question: For `CC(C)(C)Nc1nc2c(OCCc3ccccc3)cccn2c1-c1ccc(O)cc1`, which growth is on record?
Answer: -9.89% (active)

Question: Which growth does the source give for `Cc1ccc(-n2c(/C=C3\C(=O)Nc4ccccc43)ccc2CO)cc1` here?
Answer: 25.4%

Question: Which growth does the source give for `CC(Nc1c(C#N)cnc2ccc(-c3cncc(O)c3)cc12)c1ccccc1` (stereo not given) here?
Answer: 3.91% (active)

Question: Which growth does the source give for `C=C(C)[C@@H]1CC[C@]2(C)[C@H](CC=C3[C@@H]4CC(C)(C)CC[C@]4(C(=O)NCC#CCN4CCN(C)CC4)CC[C@]32C)[C@@]1(C)CCC#N` here?
Answer: -47.9% (active)

Question: How did the growth turn out when `CN(C)CCCNc1c2ccc(Cl)cc2nc2c1oc1ccc(Cl)cc12` was run?
Answer: -53.9% (active)

Question: Which growth does the source give for `CC(=O)C1=C(C)NC(NN)=NC1c1cccc(Cl)c1` (stereo not given) here?
Answer: 115%

Question: With `CCOC(=O)c1c(Nc2ccccc2)nn2c(-c3ccc(Cl)cc3)ccnc12` as the compound, how does the growth read?
Answer: 86.7%

Question: How did the growth turn out when `C[C@]12CC[C@H]3[C@@H](CC=C4C[C@@H](O)CC[C@@]43C)[C@@H]1CC[C@@H]2[C@](C)(O)CCc1cccnc1` was run?
Answer: 47.6%

Question: How did the growth turn out when `CN1C(=O)N(C)C2C1NN=c1s/c(=C\c3ccccn3)c(=O)n12` (stereo not given) was run?
Answer: 101%

Question: For `COc1cc(OC)cc(-c2cc(-c3c[nH]c4ccccc34)nc(-c3c[nH]c4ccccc34)c2C#N)c1`, which growth is on record?
Answer: 102%

Question: For `Cc1ccccc1NC(=O)Nc1nc2ccc([N+](=O)[O-])cc2s1`, which growth is on record?
Answer: -27.7% (active)
